# Source: the supplement of paper PMC7057948, “A genome-wide approach for identification and characterisation of metabolite-inducible systems” (Nature Communications, 2020)
# Tested on: BadR/P_H16_RS27200 cyclohexanecarboxylate biosensor (pEH159)
# Assay: relative induction of RFP reporter vs primary effector; higher = stronger activation
# Settings: inducer concentration 5 mM; 6 h; Cupriavidus necator H16; minimal medium + 0.4% gluconate
# Procedure: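 Orthogonality screen of 21 primary inducers against 21 transcription factor/inducible promoter–mRFP biosensors in C. necator H16 in minimal medium, robotic 96-well format, 5 mM inducer, 30 °C. OD-normalised RFP fluorescence was read 6 h later and expressed as relative induction (%) = 100 × (FL compound − FL uninduced)/(FL primary inducer − FL uninduced); mean of n=4. Cognate pairs (100% by definition) omitted.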
row,Structure (SMILES),relative induction of RFP reporter [%]
1,NCCC(=O)O [β-alanine],-0.428
2,O=C(O)C(=O)c1ccccc1 [phenylglyoxylate],-0.214
3,O=C(O)CS(=O)(=O)O [sulfonatoacetate],-0.423
4,CC(=O)C(C)O (configuration not stated) [acetoin],-0.805
5,N[C@@H](Cc1ccc(O)cc1)C(=O)O [L-tyrosine],0.136
6,O=c1[nH]c(=O)c2nc[nH]c2[nH]1 [xanthine],-0.537
7,OC1OC[C@H](O)[C@H](O)[C@H]1O (mixture of isomers) [L-arabinose],-0.67
8,O=C(O)C(O)C(O)C(=O)O (configuration not stated) [tartrate],-0.687
9,O=C(O)c1ccccc1 [benzoate],-0.805
10,O=C(O)c1ccccc1O [salicylate],-0.169
11,C=C(CC(=O)O)C(=O)O [itaconate],-0.216
12,"O=C(O)c1ccc(O)c(O)c1 [3,4-dihydroxybenzoate]",-0.555
13,O=CO [formate],-0.738
14,N[C@@H](Cc1ccccc1)C(=O)O [L-phenylalanine],-0.263
15,O=C(O)CCO [3-hydroxypropanoate],0.0132
16,Nc1ccccc1C(=O)C[C@H](N)C(=O)O [L-kynurenine],-0.604
17,C=CC(=O)O [acrylate],-0.281
